SMARCA2 act: activators of SMARCA2 function; MG213 cells, MMTV-luciferase reporter, dexamethasone, overnight; activation, % at 9.1 µM; 1% of 370,000 active; AID 652017; in the data active means activation above about 7.8%;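 further: 0% = vehicle wells and 100% = reference activator wells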
Granule exo inh: blocks lytic granule exocytosis; AID 651702; inhibition, % at 10 µM; TALL-104 LAMP-1 surface exposure, flow cytometry; cells stimulated with thapsigargin and PMA; 0.66% of 360,000 active;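 active means inhibition above about 55%, limit read from the data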
MIN6 prolif: induces beta-cell replication in MIN6 cells. MIN6 cells proliferation, ATPlite luminescence, 48 h; cells starved in 0.2% serum; 100% = growth in 10% serum. proliferation, % at 10 µM. 0.29% of 330,000 active. AID 2380;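 active means compounds whose signal lies at least 3.5 SD above the mean of all wells on their plate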;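 further: 0% = DMSO-treated cells in low-serum medium and 100% = 10% serum control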
ALR inh: blocks human ALR sulfhydryl oxidase activity; purified ALR, DTT oxidation, H2O2 HRP-luminol luminescence; inhibition, % (test concentration not listed); 3.8% of 290,000 active; AID 485317;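 active means mean replicate inhibition above about 79%, with every replicate also reaching it, limit read from the data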
Target sequence (P55789 whole entry, looked up): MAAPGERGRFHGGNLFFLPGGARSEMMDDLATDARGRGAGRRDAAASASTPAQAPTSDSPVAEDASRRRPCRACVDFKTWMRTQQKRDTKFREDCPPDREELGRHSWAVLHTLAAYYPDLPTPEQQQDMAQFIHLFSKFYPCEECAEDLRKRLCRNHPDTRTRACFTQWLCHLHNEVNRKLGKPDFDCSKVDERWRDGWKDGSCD
M18AAP inhibitor: blocks P. falciparum M18 aspartyl aminopeptidase; recombinant PfM18AAP, H-Glu-NHMec fluorogenic cleavage; inhibition, % at 7.35 µM; 1.2% of 290,000 active; AID 1822;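 active means inhibition above the campaign mean inhibition over all tested compounds plus 3 SD, cut at about 28% in these data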;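 further: 0% = plate median of test compound wells and 100% = 2 mM ZnCl2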
JMJD2C inh: human JMJD2C demethylase inhibition. GST-JMJD2C(1-420) H3K9me3 demethylation, DELFIA europium. 0.069% of 330,000 active. AID 2099. inhibition, % at 2.35 µM. Q9H3R0;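 active means more than half of a compound's replicate wells show inhibition beyond 50%, single wells judged on their own value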;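 further: signal counts dimethyl H3K9 product captured on neutravidin plate; 0% = median of DMSO wells and 100% = 0.3 times that DMSO median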
Target sequence (Q9H3R0 1-420 limits assumed): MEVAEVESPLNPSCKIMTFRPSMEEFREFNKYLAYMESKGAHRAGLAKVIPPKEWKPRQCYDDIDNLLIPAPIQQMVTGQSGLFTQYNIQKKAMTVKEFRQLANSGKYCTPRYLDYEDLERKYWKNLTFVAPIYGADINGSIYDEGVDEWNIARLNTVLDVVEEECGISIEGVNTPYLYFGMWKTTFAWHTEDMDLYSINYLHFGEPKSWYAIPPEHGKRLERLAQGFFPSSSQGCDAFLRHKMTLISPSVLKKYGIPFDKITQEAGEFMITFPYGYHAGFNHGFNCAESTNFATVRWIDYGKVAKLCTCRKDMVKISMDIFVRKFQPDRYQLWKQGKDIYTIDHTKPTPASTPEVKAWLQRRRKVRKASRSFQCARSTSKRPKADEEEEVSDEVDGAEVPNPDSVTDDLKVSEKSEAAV
SMARCA2 act conf: SMARCA2 activation, confirmation screen; activation, % at 9.1 µM; shares compounds with SMARCA2 act; 30% of 3,500 active; MG213 cells, MMTV-luciferase with dexamethasone, luminescence, overnight; MG213 cells expressing E1A, Rb sequestered; DMSO wells 0%, reference activator 100%;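 active means activation above its plate's cutoff, the mean activation of tested wells plus 3 SD, cut at about 7.9% in these data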
GAL4-VP16 Luc: activates GAL4-VP16 luciferase, flagging SMARCA2 activator hits | shares compounds with SMARCA2 act | HEK293 GAL4-VP16 pG5luc reporter, luciferase luminescence; scaled: DMSO wells 0%, SAHA wells 100% | activation, % at 9.1 µM | 41% of 3,500 active;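 active means activation above the solvent-only control well mean plus 3 SD, averaged across control plates, cut at about 5.2% in these data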
Active calls of the source: *; ? = inconclusive; · = no result shown; ! = not active in a repeat. Sampled rows, rich in hits. Any-hit rate of the full collection: about 5.4%.

SMILES	SMARCA2 act	Granule exo inh	MIN6 prolif	ALR inh	M18AAP inhibitor	JMJD2C inh	SMARCA2 act conf	GAL4-VP16 Luc
CC1CCN(c2nc3ccc(C(=O)NCCCN4CCCCC4)cc3s2)CC1	12.3*	0.8	0.1	9.2	5.9	7.1	4.1	17.3*
Cc1cc(/C(N)=N/OC(=O)c2cccc(Cl)c2)no1	13.3*	-3.8	-2.1	1.5	2.8	-2.6	4.4	1.2
O=C(N/N=C/c1cccs1)c1ccccn1	10.3*	-0.3	-1.9	-4.7	0.7	-2.6	9.6*	8.9*
Cc1ccc(NC(=S)N/C(=N/S(=O)(=O)c2ccccc2)c2ccccc2)cc1	9.7*!	0.7	-2.8	-8.6	-23.1	-2.5	5.7	5.8*
CN1CCN(c2ccc(NC(=O)c3sc4ccccc4c3Cl)cc2)CC1	8.4*	40.2	-6.9	3.1	-7.7	-10.5	0.6	2.9
c1ccc(Cc2cnc(N3CCN(Cc4csc5ccccc45)CC3)nc2)cc1	-5.4	·	·	·	·	·	·	·
Cc1cccc(C(=O)O/N=C(\N)c2ccc(Cl)cc2)c1	9.0*	10.7	-2.9	0.9	-0.3	-9.0	7.6	4.9
O=C(Cc1csc(Nc2nc(=S)[nH]c3ccccc23)n1)NCc1ccc(Cl)cc1	·	-0.9	0.1	-2.2	1.1	?	·	·
COc1ccc(C=NNC(=O)c2ccncc2)cc1	-5.8	·	·	·	·	·	·	·
Cc1cc(N/N=C\c2ccccc2)nc(-c2ccccc2O)n1	12.6*	-0.4	-2.8	0.4	11.3	15.5	-1.9	2.7
COc1ccc(C(CC(=O)c2ccc(C)cc2)C(C#N)C#N)cc1OC (stereo unspecified)	-4.6	18.4	0.0	51.2	7.9	-0.3	·	·
COc1cc(-c2ccc(=O)[nH]n2)ccc1OC(F)F	8.1*	-4.7	10.4	-1.9	-0.4	-0.6	15.3*	3.0
O=C(CC1CCCC1)N1CC[C@H]2[C@H](CCCN2Cc2cc(F)cc(F)c2)C1	-0.8	·	·	·	·	·	·	·
COCCCNc1ccn2nc(-c3cccc(OCc4ccccc4)c3)cc2n1	-2.5	3.5	·	·	·	·	·	·
O=C(Nc1ccc(NC(=O)c2ccco2)nc1)c1cccnc1	8.7*	-1.4	-3.7	-0.3	3.6	-23.0	9.1*	11.8*
O=C(Cn1c(=O)c2sccc2n(Cc2ccc([N+](=O)[O-])cc2)c1=O)NCCc1ccccc1	10.2*	1.8	3.1	-4.5	2.9	-7.1	-6.1	0.4
Cc1cc(Br)cn2c(Cc3ccccc3C(F)(F)F)c(-c3ccco3)nc12	-0.2	·	·	·	·	·	·	·
CC(/C=N/NC(=O)CCn1nnc2ccccc21)=C\c1ccccc1	1.0	1.4	-2.5	-4.3	2.6	0.5	·	·
O=C(Nc1ccc(Nc2ccccc2)cc1)c1cccc(F)c1	9.0*	5.0	-2.4	7.2	7.7	2.6	5.6	6.7*
Cc1cc(Nc2cccc(C(F)(F)F)c2)cc(=O)n1-c1cccc(C(F)(F)F)c1	-4.4	·	·	·	·	·	·	·
C=C(C)CSc1nnc(-c2ccc(OC)cc2)n1N	9.5*	1.1	1.6	63.8	-0.7	5.0	-0.3	2.0
Cc1ccccc1C(=O)NC1CCCCN(C(C)C)C1=O (stereo unspecified)	-0.6	·	·	·	·	·	·	·
C#CCN(C[C@H]1[C@H](OC(=O)Nc2c(C)noc2C)[C@H](OC(=O)Nc2c(C)noc2C)CN(C(=O)OC(C)C)N1C(=O)OC(C)C)S(=O)(=O)c1ccc(C)cc1	-0.7	·	·	·	·	·	·	·
COc1ccc(NC(=O)C2(C)CCN2Cc2ccccc2Cl)cc1OC (stereo unspecified)	-6.9	3.1	·	·	·	·	·	·
COC(=O)[C@]12C[C@H](CC(=O)NCCC(C)C)C(=O)N(Cc3ccco3)C1=C[C@H](COCc1ccccc1)O[C@@H]2C	-3.7	·	·	·	·	·	·	·
SMILES	SMARCA2 act	Granule exo inh	MIN6 prolif	ALR inh	M18AAP inhibitor	JMJD2C inh	SMARCA2 act conf	GAL4-VP16 Luc
CCS(=O)(=O)N1CCN(c2ccccc2)CC1	0.5	-1.4	-1.7	55.9	1.9	-0.4	·	·
Cc1ccc2nc(Cl)c3cc(C(=O)NCCCN4CCCC4)sc3c2c1	14.3*	6.2	-6.2	·	-0.7	3.4	10.3*	0.6
O=C1CCC(CCC(=O)N2CCCC(C(=O)c3ccc4c5c(cccc35)CC4)C2)=NN1 (stereo unspecified)	-2.2	0.1	1.2	-17.3	3.1	-3.0	·	·
CSc1nsc(SCC(=O)Nc2ccc(C(C)=O)cc2)n1	13.1*	1.6	-1.1	?	5.0	5.7	5.3	10.3*
COc1cc2c(cc1NC(=O)c1ccco1)CCCC2	10.3*	6.1	0.0	10.2	-3.3	-3.9	7.9*	11.2*
CCN1CCN(c2ccc(NC(=O)c3cc4ccccc4cc3OC)cc2C)CC1	12.3*	-0.8	-7.8	-7.4	·	·	8.1*	12.5*
CCN1CCC(=NNC(=O)c2ccco2)CC1	13.8*	-1.4	-0.9	-1.0	-2.4	4.9	-1.5	-0.6
O=C(CCOc1ccccc1F)N1CCN(c2ccccc2O)CC1	10.0*	-1.9	-1.2	-2.4	18.9	1.2	5.2	9.1*
O=C(CSc1ccsc1[N+](=O)[O-])NCc1ccccc1	11.4*	2.5	-3.1	·	1.0	-30.5	7.3	3.2
C[C@H](O)[C@@H]1C(=O)N2CCc3c([nH]c4c(-c5ccc6c(c5)OCO6)cccc34)[C@@H]2C[C@@H]1N(C)C(=O)Nc1ccccc1	0.6	·	·	·	·	·	·	·
CN(CCO)c1c2c(nc3cc(-c4cccc(F)c4)nn13)CCCC2	13.4*	0.4	-4.0	-2.5	1.4	4.7	11.2*	18.4*
CN(Cc1ccco1)S(=O)(=O)c1ccc2c(c1)CCN2C(=O)CC(C)(C)C	-0.6	·	·	·	·	·	·	·
CN(C)c1nn2c(-c3ccccc3)nnc2o1	8.8*	-1.0	·	·	·	·	-0.2	2.9
O=C(NCCc1c[nH]c2ccccc12)c1ccc(F)cc1F	4.1	12.9	-1.0	·	-1.2	-0.9	·	·
COc1ccc(OCC(O)CN2CCC(CN3C(=O)c4cccc5cccc(c45)C3=O)CC2)cc1 (stereo unspecified)	11.3*	7.2	-3.9	-6.5	·	3.9	1.9	1.5
NC(=O)c1ncn([C@@H]2O[C@H](C(=O)N[C@H](Cc3ccccc3)C(=O)N3CCN(c4ccc(Cl)cn4)CC3)[C@@H](O)[C@H]2O)n1	-1.8	·	·	·	·	·	·	·
CCS(=O)(=O)c1ccc(O)c(NC(=O)COc2ccc(OC)cc2)c1	8.1*	-0.9	-2.7	5.4	0.1	-0.2	-1.8	-1.3
C=CCCC1CN(Cc2ccc(OC)cc2)S(=O)(=O)c2c(cccc2Sc2ccc(OC)c(OC)c2)O1 (stereo unspecified)	1.6	·	·	·	·	·	·	·
O=C(Nc1ccc2nccnc2c1)Nc1ccccc1Cl	8.9*	-3.3	-0.1	-176.6	-3.0	11.8	0.9	6.8*
COc1ccc(C2C(C(C)=O)=C(O)C(=O)N2c2ccc(F)cc2)cc1 (stereo unspecified)	-3.2	5.8	1.3	0.2	6.5	-1.9	·	·
COc1ccc(S(=O)(=O)Nc2ccc3c(c2)CCC3)cc1	-0.9	-1.5	0.6	·	10.7	1.1	·	·

Source: PubChem BioAssay
